# Screening data deposited in PubChem BioAssay by The Scripps Research Institute Molecular Screening Center.
# TEAD-YAP block: TEAD-YAP interaction inhibition; AID 1259422; HEK-TIYL cells, TEAD-Gal4/YAP UAS-luciferase luminescence; 1.4% of 640,000 active; inhibition, % at 9.12 µM; in the data active means inhibition above about 32%;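 further: 0% = median of test compound wells and 100% = reference inhibitor wells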
# FBW7 act: activators of human E3 ligase FBW7; AID 1259310; normalized activity (activation), % at 26.1 µM; AlphaScreen FBW7–phospho-cyclin E peptide binding, activator screen; 0.13% of 650,000 active; in the data active means normalized activity above about 1.9%;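 further: purified mutant Fbw7 with reduced substrate affinity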
# Target sequence (Q969H0 whole entry, looked up): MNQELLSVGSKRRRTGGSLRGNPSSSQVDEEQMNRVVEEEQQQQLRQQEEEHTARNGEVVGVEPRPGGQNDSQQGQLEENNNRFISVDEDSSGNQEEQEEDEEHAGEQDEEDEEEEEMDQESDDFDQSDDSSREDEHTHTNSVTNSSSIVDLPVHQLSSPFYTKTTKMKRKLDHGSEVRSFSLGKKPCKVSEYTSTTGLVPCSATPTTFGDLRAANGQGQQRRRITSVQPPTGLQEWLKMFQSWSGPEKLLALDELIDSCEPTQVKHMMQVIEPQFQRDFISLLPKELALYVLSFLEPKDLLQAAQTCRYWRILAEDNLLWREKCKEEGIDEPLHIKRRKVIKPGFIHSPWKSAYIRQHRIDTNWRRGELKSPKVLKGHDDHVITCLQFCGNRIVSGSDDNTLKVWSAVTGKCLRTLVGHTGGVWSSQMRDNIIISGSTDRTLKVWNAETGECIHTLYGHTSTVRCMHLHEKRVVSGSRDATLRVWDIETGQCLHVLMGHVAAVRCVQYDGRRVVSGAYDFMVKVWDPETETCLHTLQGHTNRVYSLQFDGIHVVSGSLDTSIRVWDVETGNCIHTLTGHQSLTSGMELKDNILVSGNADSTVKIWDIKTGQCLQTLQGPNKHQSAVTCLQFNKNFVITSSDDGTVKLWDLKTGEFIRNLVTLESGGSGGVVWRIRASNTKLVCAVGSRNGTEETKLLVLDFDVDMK
# GPR151 ag: activates the human receptor GPR151 | activation, % at 11.2 µM | PathHunter beta-arrestin GPR151 cells, luminescence | 1% of 650,000 active; in the data active means activation above about 4.9%;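 further: 0% = median of compound wells and 100% = cells with positive control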
# MITF primary: blocks human microphthalmia-associated transcription factor. O75030. 0.91% of 650,000 active. inhibition, % at 2.6 µM. AlphaScreen MITF homodimerization, bead proximity signal; in the data active means inhibition above about 50%;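 further: 0% = vehicle wells with protein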
# GPR151 conf act: confirmation of human GPR151 activators | activation, % at 11.2 µM | AID 1508609 | shares compounds with GPR151 ag | 6,700 tested, under 10 active | GPR151 PathHunter beta-arrestin cells, luminescence, 90 min; % of EA-reagent control over plate median;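 active means mean percent activation across replicates above the confirmation screen cutoff of 4.91%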
# GPR119 counter: counter-screen for GPR151 activators: effect on human GPR119. activation, % at 11.2 µM. 0.3% of 6,700 active. shares compounds with GPR151 ag. GPR119 PathHunter beta-arrestin cells, luminescence, 90 min; 0 = compound-well median, 100 = enzyme-acceptor control;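 active means mean percent activation in the counterscreen above 29.09%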;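 further: counterscreen on off-target GPR119 to flag nonselective hits from the GPR151 activator screen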
# The depositor's hits bear a star; x = not tested or not shown; ! = not active in a repeat. This is a sample that favours compounds with a hit; in the whole collection about 3.4% have one here.
SMILES,TEAD-YAP block,FBW7 act,GPR151 ag,MITF primary,GPR151 conf act,GPR119 counter
O=C(Nc1ccc2oc(-c3ccc(Cl)cc3)nc2c1)c1ccc(-c2ccccc2)cc1,4.1,0.1,1.0,10.5,x,x
O=C(CN1CCN(C(=O)c2ccco2)CC1)NN(Cc1ccccc1)c1ccccc1,2.8,0.0,5.4*,34.5,0.1,-5.5
O=C1c2ccccc2C(=O)N1OS(=O)(=O)c1ccc(Cl)cc1,2.1,0.6,16.6*,13.8,0.4,3.5
COc1ccc(CCNC(=O)COc2ccc(C(C)C)cc2)cc1,3.0,-0.1,6.7*,-6.1,-0.5,-11.8
CC1CN2C(=O)Cc3c(S(=O)(=O)Nc4ccc(F)cc4)ccc(c32)S1 (configuration not stated),23.4,0.0,0.0,10.1,x,x
CN(Cc1ccc(OCC(O)CN2CCc3ccccc3C2)cc1)Cc1cccnc1 (configuration not stated),1.2,0.0,0.1,-12.1,x,x
COc1ccc(/C=N/NC(=O)COc2ccc(C)cc2)cc1O,-6.2,-0.1,0.1,7.2,x,x
CCC(=O)c1ccc(OCC(O)CN2CCN(c3ccccc3OC)CC2)cc1 (configuration not stated),3.9,-0.2,2.4,-0.8,x,x
Oc1c(CN2CCN(c3cccc(Cl)c3)CC2)cc(COCc2ccccc2)c2cccnc12,12.8,-0.9,-0.2,9.3,x,x
CCC1CCCCN1S(=O)(=O)c1cc(OC)c(Cl)cc1OC (configuration not stated),-1.6,0.0,5.6*,2.9,-0.2,7.5
CCCCC[C@@H](O)CC[C@H]1[C@H](O)CC(=O)[C@@H]1CCCCCCC(=O)O,x,x,1.9,22.5,x,x
CC(C)C[C@H]1C(=O)N2CCN(C(=O)c3cccc(F)c3F)C[C@@H]2C(=O)N1C,3.2,0.9,6.6*,11.3,0.3,14.1
COc1ccc(CC2(CO)CCN(Cc3cccnc3)CC2)cc1,6.3,-0.1,1.4,-5.1,x,x
O=C(c1ccc(S(=O)(=O)c2ccccc2Cl)c([N+](=O)[O-])c1)N1CCc2ccccc21,-10.8,0.2,-0.1,-5.2,x,x
c1ccc(CNc2nc(Nc3ccncc3)nc3c2ncn3-c2ccccc2)cc1,-2.8,-0.2,6.6*,-0.6,-1.5,-14.3
CC(C)c1ccc(C(=O)Nc2ccc(N(C)C)cc2)cc1,6.5,-0.2,18.8*,6.5,-1.1,-11.1
CCC(Sc1nc2cc3c(cc2c(=O)n1CCCCCC(=O)NCc1ccc2c(c1)OCO2)OCO3)C(=O)NCc1ccco1 (configuration not stated),-0.1,0.2,-0.4,-0.4,x,x
Cc1sc2nc(SCC(N)=O)[nH]c(=O)c2c1C,-5.8,-0.2,-0.5,-2.4,x,x
O=C(CCC(=O)c1ccc(Oc2ccccc2)cc1)Nc1cccnc1,4.4,0.0,6.8*,-25.2,-0.8,5.3
CC1(C)C=C(c2ccc(O)cc2O)CC(C)(C)N1,4.0,-0.1,-0.1,-16.8,x,x
O=C(NCCNC(=O)c1ccccc1Br)c1ccccc1Br,-3.8,-0.1,-0.7,-18.4,x,x
O=C(Nc1ccc(Oc2ccc(Cl)cc2)cc1)C1CCCN1C(=O)OCc1ccccc1 (configuration not stated),5.0,0.0,5.5*,10.7,-0.5,4.5
CC(C)N(C(=O)Cn1cc(SCC(=O)NCC2CCCO2)c2ccccc21)C(C)C (configuration not stated),2.0,-0.1,11.8*,-1.4,-0.3,-2.0
C=CCN(c1ccc(C(=O)OCC)cc1)S(C)(=O)=O,-5.5,-0.1,4.9*,1.2,-0.5,-3.5
O=C1ON=C(c2ccccc2)/C1=C/C=C/c1ccco1,-8.4,-0.1,-0.9,37.6,x,x
SMILES,TEAD-YAP block,FBW7 act,GPR151 ag,MITF primary,GPR151 conf act,GPR119 counter
CC1(C)C(=O)C2(C(=O)Nc3nc4ccccc4s3)CCC1C2 (configuration not stated),5.8,0.7,-1.7,11.2,x,x
COc1cc(CN2CCN(C(=O)c3cccnc3)CC2)cc(OC)c1OC,0.8,0.1,-0.5,47.1,x,x
O=C(Nc1ccc(Br)cc1)c1cccc(N2C(=O)C3CCCCC3C2=O)c1 (configuration not stated),-8.5,0.0,7.5*,1.7,-0.2,4.2
CCNc1nc(NC(C)(C)C)nc(Oc2ccc(=O)[nH]n2)n1,9.2,-0.3,5.1*,-6.6,0.5,-3.8
Cc1oc(-c2ccccc2)nc1C(=O)O,1.6,0.1,5.0*,-5.6,1.0,-2.5
COc1ccc(C(=O)Oc2cc(N)n(S(=O)(=O)c3ccc(C)cc3)n2)cc1OC,4.5,0.0,6.3*,8.3,0.5,10.5
COc1cccc(CNC(=O)c2cc(-c3ccncc3)nc3ccccc23)c1,5.7,-0.2,-1.3,6.1,x,x
COc1cccc(C(=O)N=c2sc3cc(F)ccc3n2C)c1OC,66.5*,-0.2,6.6*,-19.2,0.4,10.4
CC1(C)Cc2c(cnn2-c2ccc(Cl)cc2)-c2nc3ccccc3nc21,-1.3,-0.1,0.0,15.3,x,x
CCCc1cc(C(=O)Nc2sc(C)c(CC)c2C(N)=O)cs1,-28.3,0.9,9.1*,22.8,0.2,5.3
COc1ccc(C(=O)N2CCN(S(=O)(=O)c3cc4c5c(c3)CCC(=O)N5CCC4)CC2)cc1,6.5,-0.1,5.7*,2.4,-0.1,-0.1
O=C(c1ccco1)N1C2CCC1CC(c1ccc(F)cc1)C2 (configuration not stated),-6.2,0.1,8.6*,-5.6,-0.1,1.8
CCOC(=O)C1=C(C)OC(N)=C(C#N)C1c1ccccc1C(F)(F)F (configuration not stated),-0.3,-0.1,7.1*,3.1,0.1,-4.7
NC(=O)C1CCN(C(=O)CN(c2ccccc2F)S(=O)(=O)c2ccccc2)CC1,6.5,-0.1,-0.6,-4.3,x,x
CC/C(C)=C(\C#N)c1nc2ccccc2[nH]1,-43.9,0.0,5.7*,-5.2,0.6,11.0
COc1ccc2c(c1)sc(=NC(=O)CS(=O)(=O)c1ccc(F)cc1)n2C,5.7,-0.6,5.8*,4.0,1.4,8.3
CCOc1ccccc1C(=O)Nc1cccc(C(F)(F)F)c1,17.4,-0.1,-1.2,8.7,x,x
CC1=C(C(=O)Nc2ccc(Cl)cc2)C(c2cccs2)NC(=S)N1 (configuration not stated),13.0,0.2,-0.1,11.0,x,x
Cc1nn(Cc2ccc(C(=O)NC3CCCC3)o2)c(C)c1[N+](=O)[O-],6.5,0.0,5.5*,-0.2,-0.9,-15.3
O=S(=O)(CCOc1nc2cc(Cl)ccc2cc1CNC1CCOC1)c1ccccc1 (configuration not stated),1.2,-0.2,6.8*,13.6,0.3,12.4
CN(Cc1ccc(OCC(O)CN2CCc3ccccc3C2)cc1)Cc1nccs1 (configuration not stated),-3.0,0.0,5.6*,-17.8,-1.2,-14.9
CCCn1ncc(CN2CCC(n3nccc3NC(=O)CCc3ccccc3)CC2)c1C,-4.4,-0.2,6.6*,19.3,-0.8,-12.4
C=CSc1sc(Cl)c(N2CCOCC2)c1[N+](=O)[O-],4.5,0.5,-1.1,23.4,x,x
